SMILES strings stand for the structures. Records with an inconclusive call do not appear. Entries that show only a call come without a potency. Activity calls are given as the source filed them. The call rests on the fitted dose curve; in most records, active means well fitted cell-killing curve with a large enough effect; inconclusive means small, poorly fitted or top-dose-only effect; inactive means flat fitted curve, though single readings scatter.
Potency means the concentration at half of the fitted maximal effect.

A short description of this test: qHTS of pediatric cancer cell lines to identify multiple opportunities for drug repurposing: Primary screen for TC32 cells (AID 1347089). Further: nearly all actives have a fitted effect of over 60% in size. Conditions: TC32 Ewing sarcoma viability, CellTiter-Glo luminescence, 48 h; series mostly up to 45.8 µM. An excerpt: Drug repurposing or repositioning has been offered as a strategy for drug development in oncology programs. This approach has special potential for childhood cancers and other rare or orphan diseases, where the expected return on new drug development has been a disincentive to pharmaceuticals.
In this project we exploit the poly-pharmacology of drugs to discover new indications via phenotypic screening of a panel of 19 well-characterized cell lines derived from solid tumors seen in children and adolescents. The goal is to identify approved drugs with previously unrecognized anticancer properties that has the potential to reveal new mechanisms and biological processes involved in carcinogenesis or drug resistance. We employed a titration-based paradigm (quantitative high-throughput screening or qHTS), where all compounds were tested at multiple concentrations for their effect on cell viability. Concentration-response curves (CRCs) were derived directly from the primary screen, and both potency and efficacy values were used to identify compounds with robust bioactivity profiles. We screened the NIH Chemical Genomics Center (NCGC) Pharmaceutical Collection (NPC) and Mechanism Interrogation Plate (MIPE) small molecule collections of approved and investigational compounds against these cell lines; and measured metabolically active cells after 48 hours of compound treatment as a proxy for cell viability.
Assay Submitter: Nathalia J. Martinez, National Center for Advancing Translational Sciences, National Institutes of Health, Rockville, MD, USA; email: natalia.martinez@nih.gov
[1] Shen, M et al. Quantitative high-throughput phenotypic screening of pediatric cancer cell lines identifies multiple opportunities for drug repurposing. Oncotarget 2017 Dec 19;9(4):4758-4772. PMID 29435139.
The cells were obtained from University of North Carolina (UNC), Pediatric Preclinical Testing Program (PPT), and Coriell Institute (CI).
qHTS cell viability assay:
Cells were assayed in growth media at a density of 500-1,000 cells/well. Five microliters of cells were dispensed into 1,536-well, white, solid-bottom, TC-treated plates (Greiner Bio One) using a multidrop dispenser and incubated at 37 degrees C, 5% CO2, under a humidified atmosphere for 5 hours. Twenty-three nanoliters of compounds and controls (neutral control DMSO or positive control bortezomib at final concentration of 2.3 uM) were subsequently transferred by Kalypsys pintool. For primary screens, the MIPE collection was tested at 11-point dilutions (final concentrations range from 0.78 nM to 46 µM) and the NPC collection at 8-point dilutions (final concentrations range from 0.59 nM to 46 µM). Compounds tested in follow-up screens were assayed at 11-point dilutions. Cells were incubated for 48 hours, followed by addition of 3 uL of CellTiter-Glo (Promega). After a 15min incubation at room temperature, samples were analyzed for luminescence intensity using a ViewLux High-throughput CCD imager equipped with clear filters.
In the case of `c1ccc2c(Oc3nc(Nc4ccc(N5CCOCC5)cc4)c4ncn(C5CCCCC5)c4n3)cccc2c1`, the Potency entry was “inactive”.
Consider `NC(=O)Nc1sc(-c2ccc(F)cc2)cc1C(N)=O`, for which the Potency was 3.7 µM (active).
`CC[C@H](CC[C@@H](C)[C@H]1CC[C@H]2[C@@H]3CC=C4C[C@@H](O)CC[C@]4(C)[C@@H]3CC[C@]12C)C(C)C`: the Potency result is “inactive”.
With `Cn1cc(-c2ccc3ncc(Cc4ccc5ncccc5c4)n3n2)cn1`, the Potency entry is “inactive”.
The result for `CCC(C=C[C@@H]1OC(=O)C=C[C@H]1C)=C[C@H](C)CC=CC(C)=C[C@@H](C)C(=O)[C@@H](C)[C@H](O)[C@@H](C)CC(C)=CC(=O)O` reads 0.0777 µM (active); that for `CCN(CC)CCNC(=O)c1c(C)[nH]c(C=C2C(=O)Nc3ccc(F)cc32)c1C`, 12 µM (active).
To `O=C1c2c(O)cccc2[C@@H]([C@@H]2O[C@H](CO)[C@@H](O)[C@H](O)[C@H]2O)c2cc(CO)cc(O)c21` belongs “inactive”; to `CCCCCCCCCCCCCCCC(=O)OC[C@@H](NC(=O)C(Cl)Cl)[C@H](O)c1ccc([N+](=O)[O-])cc1`, “inactive”; to `COC1=C(OC)C(=O)C(CC=C(C)CCC=C(C)CCC=C(C)CCC=C(C)CCC=C(C)CCC=C(C)CCC=C(C)CCC=C(C)CCC=C(C)CCC=C(C)C)=C(C)C1=O`, “inactive”.
The result for `Cc1coc2c1C(=O)C(=O)c1c-2ccc2c(C)cccc12` reads “inactive”.
On to `CC(C=CC=C(C)C=CC1=C(C)CCCC1(C)C)=CC=CC=C(C)C=CC=C(C)C=CC1=C(C)CCCC1(C)C`, for which the Potency result was “inactive”.
As to `C[N+](C)([O-])CCNc1ccc(NCC[N+](C)(C)[O-])c2c1C(=O)c1c(O)ccc(O)c1C2=O`, the Potency was 5.23 µM (active).
As to `Cc1ccc(O)c(C(CCN(C(C)C)C(C)C)c2ccccc2)c1` (stereo not given), the Potency entry was “inactive”.
With `CCNC(=O)Nc1ccc(-c2nc3c(c(N4CCOC[C@H]4C)n2)CCN(C2COC2)C3)cc1`, the Potency is 3.3 µM (active).
Take `C=CC(=O)Nc1ccc2ncnc(Nc3ccc(OCc4cccc(F)c4)c(Cl)c3)c2c1`: the Potency was 4.66 µM (active).
With `COc1cc(OC)cc(-c2ccc3ncc4ccc(=O)n(-c5ccc(N6CCNCC6)c(C(F)(F)F)c5)c4c3c2)c1`, the Potency is 18.6 µM (active).
In the case of `N#Cc1c(NC(=O)c2cccc3ccccc23)sc2c1CCCC2`, the Potency is 1.04 µM (active).
Consider `COc1ccc(C[C@@H](C)[C@@H](C)Cc2ccc(OC)c(OC)c2)cc1OC`, for which the Potency is 9.3 µM (active).
Consider `COc1ccc(CCC(=O)c2c(O)cc(O[C@@H]3O[C@H](CO)[C@@H](O)[C@H](O)[C@@H]3O[C@@H]3O[C@@H](C)[C@H](O)[C@@H](O)[C@@H]3O)cc2O)cc1O`, for which the Potency entry is “inactive”.
`C[C@@H]1C(=O)O[C@H]2CC34[C@H]5C[C@@H](C(C)(C)C)C36[C@H](OC(=O)[C@@H]6O)O[C@@]4(C(=O)O5)[C@]21O` (stereo not given in full): the Potency entry was “inactive”.
Take `O=C(Nc1cccc(Nc2ncc(Br)c(NCCc3cnc[nH]3)n2)c1)N1CCCC1`: the Potency was 0.93 µM (active).
For `c1coc(CNc2ncnc3nc[nH]c23)c1`, the Potency result was “inactive”.
As for `Cc1ccc([N+](=O)[O-])cc1S(=O)(=O)N(C)N=Cc1cnc2ccc(Br)cn12`, the Potency is 0.0829 µM (active).
On to `CN1C(C(=O)Nc2ccccn2)=C(O)c2sc(Cl)cc2S1(=O)=O`, for which the Potency result was “inactive”.
As to `COc1ccc(Nc2nccc(NCCO)n2)cc1`, the Potency result is “inactive”.
For `Nc1nc2c(c(=O)[nH]1)N(C=O)[C@H](CNc1ccc(C(=O)N[C@@H](CCC(=O)O)C(=O)O)cc1)CN2`, the Potency result is “inactive”.
`N#CC(=C(O)c1ccc(Cl)cc1Cl)c1nc2cc(Cl)ccc2c(=O)[nH]1`: the Potency entry is “inactive”.
Turning to `Cn1cc(C=CC(=O)c2cccc(F)c2)cc1C=CC(=O)NO`, the Potency entry is “inactive”.
Consider `Cc1ncc(-c2ccnc(Nc3ccc(S(C)(=O)=O)cc3)n2)n1C(C)C`, for which the Potency was 13.1 µM (active).
To `COc1cc(C)c(Sc2cnc(NC(=O)c3ccc(CNC(C)C(C)(C)C)cc3)s2)cc1C(=O)N1CCN(C(C)=O)CC1` (stereo not given) belongs 20.8 µM (active).
Take `O=C1NC(=O)[C@@H](c2cn3c4c(cccc24)CCC3)[C@H]1c1c[nH]c2ccccc12`: the Potency is 2.34 µM (active).
As to `c1ccc(CNc2nc(NCc3ccccc3)c3ccccc3n2)cc1`, the Potency result is “inactive”.
For `C[C@@H]1CC[C@@]2(OC1)OC1CC3C4CC=C5CC(O)CCC5(C)C4CCC3(C)C1[C@@H]2C` (stereo not given in full), the Potency result is “inactive”.
To `CCS(=O)(=O)Nc1ccc2[nH]c(O)c(C(=Nc3ccc(CN4CCCCC4)cc3)c3ccccc3)c2c1` belongs 0.131 µM (active).
As for `CN1[C@H]2CC(OC(=O)[C@@H](CO)c3ccccc3)C[C@H]1[C@H]1O[C@H]12` (stereo not given in full), the Potency result is “inactive”.
As to `COC(=O)[C@H](CCCN=C(N)N)NS(=O)(=O)c1ccc(C)cc1`, the Potency entry was “inactive”.
The result for `CCOC(=O)N1CCN([N+]([O-])=NOc2ccc([N+](=O)[O-])cc2[N+](=O)[O-])CC1` reads “inactive”; that for `OCCN1C[C@H](O)[C@@H](O)[C@H](O)[C@@H]1CO`, “inactive”.
Take `C=CC1=C(C(=O)O)N2C(=O)[C@@H](NC(=O)C(=NO)c3csc(N)n3)[C@H]2SC1`: the Potency result is “inactive”.
Consider `CCc1cnn2c(NCc3ccc[n+]([O-])c3)cc(N3CCCC[C@@H]3CCO)nc12`, for which the Potency was 0.131 µM (active).

Source of the values: PubChem BioAssay (NCATS).
